FEN1 inh = human FEN1 inhibition. Potency, µM (titrated, usually from 114 µM), without a hit: at the highest dose activity change, negative = inhibition, actives largely listed as inhibitors. AID 588795. actives 0.35% (n = 390,000). P39748. Recombinant FEN1 flap cleavage, fluorescence, 15 min; also: potency is read from the fitted curve at half-maximal effect; nearly all actives have a fitted effect of over 65% in size
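Nuclease activity of 10 nM FEN1 was measured after 15 min of room-temperature exposure to titrated compounds, by adding 50 nM flap substrate and reading plates at 0 and 15 min.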
APE1 inh = blocks human APE1 abasic DNA cleavage. P27695. recombinant APE1, TAMRA/BHQ-2 abasic DNA cleavage fluorescence. Potency, µM (series often up to 65.8 µM), for inactives: at the highest dose activity change, negative = inhibition, hits mostly inhibitors. actives 0.35% (n = 350,000). AID 2517;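 also: potency is read from the fitted curve at half-maximal effect; plate controls were vehicle for no effect and reference inhibitor for full effect; nearly all actives have a fitted effect of over 55% in size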
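Substrate: short duplex with […] THF abasic site, 5'-TAMRA and 3'-BHQ-2, 50 nM final. APE1 at 0.75 nM, preincubated 15 min RT with compound. Fluorescence increase from first to third read measured activity.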
KAT2A inh = blocks human GCN5L2 histone acetyltransferase; Potency, µM (highest dose often 58.9 µM), inactives show top-dose activity change, negative = inhibition, usual class: inhibitors; actives 0.21% (n = 390,000); GCN5L2 HAT assay, ThioGlo1 CoA-SH fluorescence; also: potency is read from the fitted curve at half-maximal effect
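Enzyme at 20nM final was mixed with library compounds for 15 min at room temperature. Peptide H3(1-25) at 75uM, acetyl-CoA at 70uM and ThioGlo1 at 50uM were then added. Plates were read immediately and after 20 min (Ex340nm/Em540nm).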
RECQ1 inh = RECQ1 (human) helicase inhibition; RECQ1 DNA unwinding, red fluorescence kinetic read; P46063; actives 0.54% (n = 240,000); AID 2549; Potency, µM (top dose mostly 57.3 µM), without a hit: at the top dose activity, negative = inhibition, usual class: inhibitors;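 also: potency is read from the fitted curve at half-maximal effect; plate controls were vehicle for no effect and no enzyme for full effect; nearly all actives have a fitted effect of over 30% in size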
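50 nM RECQ1T1 preincubated 15 min with compound in Tris pH 8.0 buffer with MgCl2, DTT, Tween-20 and 2.5 ug/ml poly(dI-dC); started with 200 nM TAMRA/BHQ-2 forked duplex and 2 mM ATP. Unwinding read as fluorescence (525/598 nm), two reads 2 h apart.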
BLM helicase inh = Bloom syndrome helicase (human) inhibition. Potency, µM (titrated, usually from 56.1 µM), for inactives: top-dose activity change, negative = inhibition, hits mostly inhibitors. AID 2528. actives 0.2% (n = 350,000). P54132. recombinant BLM DNA unwinding, fluorescence dequenching;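 also: potency is read from the fitted curve at half-maximal effect; plate controls were vehicle for no effect and no enzyme for full effect; nearly all actives have a fitted effect of over 35% in size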
PI5P4Ka inh = blocks human PI5P4K alpha kinase activity; P48426; PI5P4Kalpha enzyme, ADP-Glo luminescence, 60 min; stronger effect = lower value; max response, %; actives 1.2% (n = 330,000); active = max response of -50% or lower; inconclusive = between -30% and -50%; inactive = -30% or higher; also: value at the top dose of about 77 µM
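Enzyme plus substrate dispensed, test compounds pinned in, then ATP (5 microM final) added. After 60 min at RT, ADP-Glo reagent 1 for 45 min and reagent 2 for 30 min preceded luminescence imaging.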
* marks the source's active call; other numbers are inactive results; i = inactive; ? = inconclusive; . = no result given; [ ] = another dose, or the depositor's remark. Rows were chosen to be rich in hits. Some 1.5% of all compounds tested hit in one or more screens of this group. Unless noted, calls follow the shape of the dose curve; as a rule, active = well fitted curve in the direction sought with a large enough effect; inconclusive = small, poorly fitted or top-dose-only effect, or another doubt; inactive = no such curve, though single readings can be large; an effect the other way counts as inactive or inconclusive. Unless noted, % is scaled to controls: 0 for no effect and ±100 for the full control effect.

SMILES	FEN1 inh	APE1 inh	KAT2A inh	RECQ1 inh	BLM helicase inh	PI5P4Ka inh
O=C(COc1ccccc1[N+](=O)[O-])c1ccccc1	-8%	10%	-7%	i	3%	-7
CCCCc1nc2c(c3c1C[C@H](C)OC3)CN(C(=O)Nc1ccc(OC)cc1)CC2	.	16%[12.4 µM]	.	i[11.5 µM]	0%[12.4 µM]	.
NS(=O)(=O)c1ccc(NC(=O)Nc2ccc(S(N)(=O)=O)cc2)cc1	-2%	-3%	15%	2%	-7%	0
Cc1cc(=O)[nH]c(SCC(=O)c2ccccc2)c1C#N	-14%	-4%	2%	6%	-3%	-5
CNC(C)[C@@H]1CC[C@@H](N)[C@@H](O[C@H]2[C@H](O)[C@@H](O[C@H]3OC[C@](C)(O)[C@H](NC)[C@H]3O)[C@H](N)C[C@@H]2N)O1 (stereo partly drawn)	.	3%[21 µM]	.	.	.	.
COC1=CC(=O)c2ccccc2C1=O	10µM*	-4%	-4%	.	.	4
O=C(CCCN1C(=O)/C(=C\c2cccs2)SC1=S)Nc1ccc(O)cc1C(=O)O	17%	49%	-15%	.	-2%	?
Nc1nnc(CC(=O)N/N=C/c2ccc(-c3ccccc3)o2)s1	-6%	3%	34%	-15%	-1%	-4
CC1=C(C(=O)OCC(Br)(Br)Br)C(c2cccc([N+](=O)[O-])c2)NC(=O)N1CCCC(=O)O (stereo not drawn)	9%	.	.	.	.	-64*
COc1ccc(S(=O)(=O)NCCS(=O)(=O)N2CCN(c3ccccc3F)CC2)cc1	1%	.	-11%	.	-1%	.
CCOc1cc(/C=C\c2nc(O)c([N+](=O)[O-])c(=O)[nH]2)ccc1OC(C)CC (stereo not drawn)	-4%	3%	0%	.	-7%	?
O=C(C[N+]12CN3CN(CN(C3)C1)C2)c1ccc(O)c(O)c1	14µM*	.	.	.	.	.
COc1ccc(CCc2c[nH]c(=O)c3cncnc23)cc1OC	-16%	.	.	.	.	.
O=C(NN1C(=O)CSC1=S)C(=O)NN1C(=O)CSC1=S	?	2.2µM*	-4%	10µM*	87%	-67*
O=C1N[C@@H]2[C@H](CCCCC(=O)Oc3ccc([N+](=O)[O-])cc3)SC[C@H]2N1	.	-2%	26%	-7%	-3%	.
O=C(O)CC12CC3CC(C1)CC(n1ncc(NCc4ccc5c(c4)OCO5)c(Cl)c1=O)(C3)C2	.	-9%	-3%	40µM*	-3%	.
CCOC(=O)Nc1ccc2c(CN3C(=O)NC(CC)(CC)C3=O)cc(=O)oc2c1	-6%	3%	2%	-1%	-10%	-21
C=CCNC(=O)c1cc([N+](=O)[O-])cc2c(=O)[nH]c(Nc3ccc(Cl)c(Cl)c3)nc12	.	7.9µM*	.	7.1µM*	-19%	.
Cc1ccc(S(=O)(=O)N2CCN(c3nc(-c4cccs4)nc4ncccc34)CC2)cc1	6%	.	.	.	.	.
Cc1ccc(C2=NC(C)(C)NC2=O)cc1	-9%	2%	0%	i	-2%	0
Cc1ccc(/C=C2/NC(=O)N(Cc3ccc(Br)cc3)C2=O)o1	-5%	-2%	?	-13%	-3%	?
Cc1nnc(N=c2ssnc2Cl)o1	?	-6%	2.8µM*	.	.	-101*
O=C1c2ccccc2C(=O)C1c1ccnc2ccccc12	-1%	-4%	1%	-1%	-14%	-1
O=C(O)c1ccc2c(c1)N(Cc1ccccc1)C(=O)c1ccccc1S2=O (stereo not drawn)	11%	2%	0%	-1%	-3%	-21
CCC(=O)Nc1ccc(C(=O)COC(=O)c2nc3nccc(C)n3n2)cc1	?	?	?	.	.	-90*
SMILES	FEN1 inh	APE1 inh	KAT2A inh	RECQ1 inh	BLM helicase inh	PI5P4Ka inh
COc1cc(/C=C/c2nc3cc(Cl)ccc3c(=O)n2-c2ccc(C)cc2C)cc(OC)c1OC	-7%	.	1%	.	0%	.
O=C1NC(=S)SC1=C1CCCCCC1	-2%	-3%	-8%	-4%	?	-57*
CC(=O)c1cccc(OCC(=O)N(C)CC(=O)NCc2ccco2)c1	?	9.5µM*	-18%	.	.	-20
Cc1ccc(S(=O)(=O)NNc2ccccc2)cc1	0%	5%	28µM*	-6%	-3%	.
COc1ccc(OC)c(C2CC(=O)N3CN(c4ccc(C)c(Cl)c4)CSC3=C2C#N)c1 (stereo not drawn)	?	-1%	14µM*	-5%	-6%	-102*
CCCC(=O)N1c2nc(-c3ccco3)nn2C2(CCCCC2)[C@@H]2CCCC[C@@H]21	-12%	.	-8%	.	-9%	.
O=S(=O)(O)c1cc(OS(=O)(=O)c2ccccc2)cc2ccccc12	-3%	13%	-3%	.	-7%	3
Cn1nc(C(C)(C)C)cc1N1C(=O)CCC1(C)C(=O)NC1CCCCC1 (stereo not drawn)	.	.	.	.	.	7
CC(C)CN(CC(C)C)c1ccc(/C=C/c2ccnc3ccccc23)cc1	-6%	.	.	.	.	.
O=C(O)c1cc(-c2ccc(/C=N/NC(=S)Nc3ccccc3)o2)ccc1Cl	-19%	?	-7%	?	4%	-72*
CSc1ccc(CCNC(=O)CSc2ccsc2[N+](=O)[O-])cc1	-1%	1%	-14%	-1%	-9%	-51*
NC(=O)C1CCCN1C(=O)C(Cc1cnc[nH]1)NC(=O)C1CCC(=O)N1 (stereo not drawn)	.	-4%	1%	-16%	-3%	.
Cc1cc(C(F)(F)F)nn1Cc1n[nH]c(=S)n1Cc1ccccc1	-4%	3%	2%	-6%	2%	-54*
COc1cc2c(NC3CCN(C)CC3)nc(N3CCCN(C)CC3)nc2cc1OCCCN1CCOCC1	22µM*	.	.	.	.	.
Cc1ccc(SSc2cc(C)ccc2N)c(N)c1	?	53%	?	.	.	-81*
COc1cc(C=C2C(=O)C=CC2=O)ccc1O	.	.	.	.	.	-104*
Cc1occc1C(=O)NCc1ccc2c(c1)OCO2	-6%	15%	-2%	i	-1%	-16
Cc1cc(C(=O)N/N=C2\CC(=O)c3ccccc32)c(C)n1-c1ccc(F)cc1	2%	-7%	-24%	21%	-20%	-64*
CCn1cc(C(=O)O)c(=O)c2cc(F)c(N3CCN(C(=O)Nc4ccccc4)CC3)cc21	0%	4%	-27%	-1%	4%	.
Cc1ccc(/C=C2\SC(=S)N(C3CCS(=O)(=O)C3)C2=O)o1 (stereo not drawn)	?	4%	-13%	-6%	-6%	-53*
Cc1c(C)c2cc(Cl)c(O)c(CN(C)C)c2oc1=O	3%	-4%	22µM*	0%	0%	.
CC(=O)OC[C@]12CC[C@H]3[C@@](C)(CC[C@H]4C(C)(C)CCC[C@]34C)[C@@H]1C[C@H](C1=CC(=O)O[C@H]1OC(C)=O)O2	.	9.5µM*	-30%	.	.	.

Screens from PubChem.
